Only some compounds are listed: those with a hit (about 7.3% of all), similar ones and a draw of the others.
Luc counter – blocks Kinase-Glo luciferase, a counter-screen artifact; Q27757; Kinase-Glo luciferase, ATP luminescence, 8 min; Potency, µM (titrated, usually from 38.3 µM), for the others: at the top dose activity change, negative = inhibition, most hits filed as inhibitors; hit rate 0.28% among 200,000; also: % is scaled to controls: 0 for no effect and ±100 for the full control effect; nearly all actives have a fitted effect of over 60% in size
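Compounds were added to a substrate mix at pH 7.2 (50 mM imidazole, 10 uM ATP, within the enzyme's linear range), followed by Kinase-Glo detection reagent; luminescence was measured after 8 minutes at ambient temperature.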
NPC1 prom act – activators of NPC1 promoter. Huh7 NPC1 promoter luciferase reporter, 24 h. Potency, µM (titrated, usually from 9.22 µM), inactives show top-dose activation, hits mostly activators. hit rate 2.4% among 320,000. AID 485313; also: % of control where 0% means no effect; nearly all actives have a fitted effect of over 60% in size
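Huh7 reporter cells (NPC1 promoter driving luciferase) are dosed with compound for 24 h at 37 °C, 5% CO2; luciferase detection reagent is then added and luminescence measured after 10 min at ambient temperature.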
Rab9 prom act – activators of Rab9 promoter | hit rate 2.8% among 320,000 | Potency, µM (doses to about 9.22 µM), for the others: at the highest dose activation, negative = inhibition, most hits filed as activators | Huh7 Rab9 promoter-luciferase reporter, luminescence, 24 h; also: % of control where 0% means no effect; nearly all actives have a fitted effect of over 60% in size
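Promoter activation is measured as luciferase luminescence in Huh7 cells stably transfected with a Rab9 promoter–luciferase construct, following 24 h compound exposure at 37 °C and 10 min reagent incubation at ambient temperature.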
SMN2 splice up – SMN2 splice variant enhancement | HEK293 SMN2-luciferase splicing reporter, luminescence, 30-36 h | Potency, µM (highest dose often 46.1 µM), for inactives: at the top dose activity change, positive = activation, hits mostly activators | hit rate 2.8% among 210,000 | AID 1458; also: % of control where 0% means no effect; nearly all actives have a fitted effect of over 55% in size
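HEK293 cells carry an SMN2 minigene-luciferase reporter in which exon 7 inclusion puts luciferase in frame. Cells were seeded at 2000 cells/well, attached for 10-12 hours, then exposed to compounds for 30-36 hours at 37C before ONE-Glo luminescence.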
FLuc counter – firefly luciferase modulation, counter-screen for miR-21 project; purified FLuc, Km substrates, luminescence inhibition; Potency, µM (titrated, usually from 57.5 µM), for the others: at the highest dose activity change, negative = inhibition, usual class: inhibitors; hit rate 6.9% among 360,000; AID 588342;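 also: plate controls were vehicle for no effect and reference inhibitor for full effect; nearly all actives have a fitted effect of over 55% in size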
Target sequence (P08659 whole entry, looked up): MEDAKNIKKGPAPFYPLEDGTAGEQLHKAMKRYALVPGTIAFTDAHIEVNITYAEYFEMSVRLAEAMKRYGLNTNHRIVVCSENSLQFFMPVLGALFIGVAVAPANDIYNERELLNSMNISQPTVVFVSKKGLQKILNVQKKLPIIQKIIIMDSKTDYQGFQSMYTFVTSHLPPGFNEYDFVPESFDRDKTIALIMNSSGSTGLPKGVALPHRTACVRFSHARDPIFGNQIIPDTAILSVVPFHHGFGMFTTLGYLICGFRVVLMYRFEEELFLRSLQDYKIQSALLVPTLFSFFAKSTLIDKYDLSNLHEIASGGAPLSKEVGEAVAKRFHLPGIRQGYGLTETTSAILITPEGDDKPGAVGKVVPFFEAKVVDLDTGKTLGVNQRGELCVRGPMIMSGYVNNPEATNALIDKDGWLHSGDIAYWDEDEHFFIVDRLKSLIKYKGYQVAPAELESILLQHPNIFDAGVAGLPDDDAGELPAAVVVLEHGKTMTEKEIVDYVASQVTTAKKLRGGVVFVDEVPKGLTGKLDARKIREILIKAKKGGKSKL
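Purified P. pyralis luciferase (10nM final) with 10uM D-luciferin and 10uM ATP (Km levels) in 50mM Tris acetate pH 7.5, 10mM Mg acetate, 0.01% Tween-20, 0.05% BSA; qHTS 6-point titration, ~60 µM downward; luminescence read.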
ELG1 genotoxic – inducers of genotoxicity in HEK293T ELG1-luciferase cells; HEK293T ELG1-luciferase reporter, luminescence, 16 h; Potency, µM (highest dose often 46 µM), without a hit: top-dose activity change, positive = activation, usual class: activators; hit rate 1.3% among 330,000; AID 504466; also: % of control where 0% means no effect; nearly all actives have a fitted effect of over 60% in size
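Reporter readout depends on ELG1 protein level, which increases with genetic stress. After 16 hr compound exposure at 37 °C, luciferase activity was quantified using ONE-Glo.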
Active calls of the source: *; [ ] = another dose, or the depositor's remark. Calls follow the shape of the dose curve; as a rule, active = well fitted curve in the direction sought with a large enough effect; inconclusive = small, poorly fitted or top-dose-only effect, or another doubt; inactive = no such curve, though single readings can be large; an effect the other way counts as inactive or inconclusive. Potency is read from the fitted curve at half-maximal effect.

What do the screens show for `CN(C)CCC[C@@H]1c2ccccc2Oc2ccc(C(F)(F)F)cc21`?
Luc counter: -4%[7.66 µM]; SMN2 splice up: -5%[9.22 µM]

Results for O=C(CCCN1C(=O)/C(=C/c2ccccc2)SC1=S)Nc1ccc(C(=O)O)c(O)c1 ?
NPC1 prom act: -3%; Rab9 prom act: 3%; FLuc counter: 12µM*; ELG1 genotoxic: 2%

How did CCOC(=O)C1CCN(C(=O)c2nn(-c3ccc(OC)c(Cl)c3)c(=O)c3c2c2ccccc2n3C)CC1 do in these assays?
SMN2 splice up: 5%; FLuc counter: -2%

Results for O=C(Nc1ccc(F)cc1)c1c(Cl)nc2ccccn12 ?
Luc counter: 1%; NPC1 prom act: 19%; Rab9 prom act: 24%; SMN2 splice up: inconclusive; FLuc counter: inconclusive; ELG1 genotoxic: inconclusive

What do the screens show for `CCOc1ccc(-c2cc(C(=O)NCCCn3ccnc3)c3cc(Br)ccc3n2)cc1`?
NPC1 prom act: 1%; Rab9 prom act: -2%; FLuc counter: 5.4µM*; ELG1 genotoxic: 6%

How did C/C=C\C=C/C(=O)Nc1cccc(C2=NOC3(C2)C[C@@H](C(N)=O)N(C(=O)COc2ccc(Cl)cc2)C3)c1 (some centres undefined) do in these assays?
NPC1 prom act: -2%; Rab9 prom act: -3%; FLuc counter: 15µM*; ELG1 genotoxic: -3%

How did CS(=O)(=O)N1N=C(c2ccccc2)CC1c1cccs1 (centres undefined) do in these assays?
Luc counter: 4%; NPC1 prom act: 16%; Rab9 prom act: 3%; SMN2 splice up: -3%; FLuc counter: -3%; ELG1 genotoxic: 2%

Results for CCOC(=O)N1CCN(c2nc(-c3ccc(Cl)cc3)cs2)CC1 ?
Luc counter: -5%; NPC1 prom act: 3%; Rab9 prom act: 7%; SMN2 splice up: -26%; FLuc counter: 17µM*; ELG1 genotoxic: inconclusive

How did CC1CCN(C(=S)NCCc2ccccc2)CC1 do in these assays?
Luc counter: -2%; NPC1 prom act: 3.5µM*; Rab9 prom act: 2µM*; SMN2 splice up: -2%; FLuc counter: 11µM*; ELG1 genotoxic: 7.3µM*

What do the screens show for `O=C(Nc1cccc(Cl)c1)c1cc(-c2ccc3c(c2)OCCO3)on1`?
FLuc counter: 0.48µM*

Results for CC(=O)Nc1cccc(NC(=O)Nc2ccc(C)c(Cl)c2)c1 ?
Luc counter: 0%; NPC1 prom act: 10%; Rab9 prom act: 30%; SMN2 splice up: inconclusive; FLuc counter: 2.1µM*; ELG1 genotoxic: 6%

What do the screens show for `Cc1ccc(C)c(NC(=O)CSc2nc3c([nH]c4ccccc43)c(=O)n2-c2ccc(F)cc2)c1`?
FLuc counter: 0%

Results for Cc1ccc(NC(=O)c2ccco2)c([N+](=O)[O-])c1 ?
Luc counter: -4%; NPC1 prom act: 2.8µM*; Rab9 prom act: 2.8µM*; SMN2 splice up: 22µM*; FLuc counter: inconclusive; ELG1 genotoxic: inconclusive

How did COc1cc(SC)ccc1C(=O)Nc1nccs1 do in these assays?
Luc counter: -6%; NPC1 prom act: 0.89µM*; Rab9 prom act: 0.56µM*; FLuc counter: 0.6µM*; ELG1 genotoxic: inconclusive

Results for Fc1ccc(-c2ncc3ccccn23)cc1 ?
Luc counter: -5%; NPC1 prom act: 0%; Rab9 prom act: 0%; FLuc counter: -15%; ELG1 genotoxic: 7%

What do the screens show for `Cc1ccc(C2=CC(c3ccccc3C)n3c(nc4ccccc43)N2)cc1` (centres undefined)?
FLuc counter: 6µM*

Results for O=C(COC(=O)c1cnccn1)c1ccc2c(c1)CCCC2 ?
Luc counter: 0%; NPC1 prom act: 9%; Rab9 prom act: 9%; SMN2 splice up: 6%; FLuc counter: 4.8µM*; ELG1 genotoxic: -4%

How did CCNC(=S)N/N=C/c1cn(Cc2ccc(F)cc2)c2ccccc12 do in these assays?
Luc counter: -3%; NPC1 prom act: 3%; Rab9 prom act: -1%; SMN2 splice up: -41%; FLuc counter: 5%; ELG1 genotoxic: 0%

From PubChem BioAssay
